Assay results taken from PubChem BioAssay AID931 (National Center for Advancing Translational Sciences (NCATS), 2007).
Inconclusive results are not listed. Calls of active or inactive are those of the source. Calls come from the whole dose curve; as a rule, active = well fitted cell-killing curve with a large enough effect; inconclusive = small, poorly fitted or top-dose-only effect; inactive = flat fitted curve, though single readings scatter.

Assay: Confirmation and Secondary Assay for Modulators of Hemoglobin Beta Chain Splicing at IVS2 654 locus: Cytotoxicity
Conditions: HBB IVS2-654 splicing reporter cells
Excerpt: NIH Chemical Genomics Center [NCGC]
NIH Molecular Libraries Screening Centers Network [MLSCN]
PI Name: Dr. Ryszard Kole
Modulation of Alternative Splicing as Therapy
Abnormal splicing is associated with a number of diseases, including cancer and genetic diseases such as cystic fibrosis, muscular dystrophy and beta-thalassemia. Alteration of disease associated splicing patterns provides a promising target for treatment. […] Mutations in the second intron of the b-globin gene at positions 654 or 705 are clinically relevant and cause mis-splicing which results in an out of frame gene product.
Examination of toxicity of select compounds in EGFP-654 HeLa Cells
HeLa cell lines were stably transfected with a construct in which the EGFP (enhanced green fluorescent protein) cDNA was interrupted by the second intron of the beta-globin gene (IVS2-654). The ISV2 intron contains mutations which cause mis-splicing of EGFP and premature termination of EGFP which results in a nonfluorescent protein product. […] Expression of the transgene was driven by the CMV promoter. Compounds, and related structures identified in the primary screen as potential splicing modulation were examined for their effects on cell toxicity in this follow up assay .
NCGC Assay Protocol Summary:
Toxicity Screening. Freshly thawed HeLa EGFP-654 cells were seeded in 5 ul of optimem media (Invitrogen) containing 2 % fetal calf serum (Hyclone) and 1x penicillin/streptomycin (Invitrogen) at a concentration of 500 cells per well in 1536-well plates. Cells were incubated overnight at 37C in 5% CO2. The next day, cells were treated with DMSO, 500 nM antisense ISV2 654 PNA control oligo, or library compound and allowed to grow at 37C in 5% CO2 for 2 days. Cells were treated with 5 ul/well of freshly prepared ATPlite (Perkin Elmer) and cells were allowed to lyse at room temperature for 5 minutes. Luminescence was captured on an Viewlux CCD imager (Perkin Elmer) using a 15 second integration time and cell death was measured by comparing compound treatments to DMSO treatment (no cell death). […]
For `[Cl-].[Cl-].[Hg+2]`, the Potency was 0.398 µM (active). With `CC(=O)[O][Hg][c]1ccccc1` the Potency was 12.6 µM (active). With `O=c1[nH]cc(F)c(=O)[nH]1` the Potency was 12.6 µM (active).
